PubChem BioAssay AID1063 (University of Pittsburgh Molecular Library Screening Center, 2008)
The whole screen tested about 200,000 compounds, of which about 18,000 (9%) were called active. This is one part of a sample in which actives are shown more often than they occur. Values without a mark were called inactive. No stated cut-off is given here; in the data, active means inhibition above about 50%; inactive means the rest.

Experiment: antileishmanial activity against promastigotes – primary screen (AID 1063);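 further: promastigotes grown with compound for 44 hours at 28 °C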
Conditions: Leishmania major promastigotes, resazurin fluorescence viability; at 10 µM; hits give high values

Compound | inhibition
CCOC(=O)c1sc(=NC(=O)/C=C/c2cccs2)n(C)c1C | -7.45%
CCCc1cc(=O)[nH]c(SCC(=O)c2cc(C)n(CCC)c2C)n1 | 11.3%
O=S(=O)(c1ccc2c(c1)OCCO2)N1CCc2ccccc21 | -6.88%
O=C(C1CC1)N1N=C2CCCCC2C1(O)C(F)(F)F (stereo not drawn) | -9.92%
O=C(CN1CCCCC1)Nc1ccccc1Cl | -0.98%
COCn1c(COc2ccccc2)nc2ccccc21 | 1.65%
Cc1cc(=O)oc2c1c(C)nn2-c1ccc(Cl)cc1 | -5.67%
COc1ccc(NC(=O)CCNS(=O)(=O)c2ccc3c(c2)c(=O)n(C)c(=O)n3C)cc1OC | -8.95%
CCCCN(C(=O)COc1ccc(NC(C)=O)cc1)C1CCS(=O)(=O)C1 (stereo not drawn) | -9.97%
O=C(Nn1cnc2ccccc2c1=O)c1ccc([N+](=O)[O-])cc1Cl | -9.04%
CN1C(=O)/C(=C/c2ccco2)SC1=Nc1cccc(C(=O)O)c1 | -6.02%
Cc1ccc(-c2noc(CC(c3ccccc3)c3ccccc3)n2)cc1 | 7.54%
O=C(CSc1nnc2scc(-c3ccc(F)cc3)n12)NCc1ccco1 | -2.03%
COc1cc(OC)cc(C(=O)NCCSCc2ccco2)c1 | -3.35%
O=S(=O)(c1ccc(-c2ccccc2)cc1)N1CCCC1 | -7.57%
Cc1ccc(F)cc1NC(=O)Cc1nn(C)c(=O)c2ccccc12 | -5.08%
CCOC(=O)c1c(C)[nH]c2c1-c1ccccc1C(=O)C2=O | 100% (active)
C=CCn1c2ccccc2c2nnc(SC(CC)C(=O)Nc3nc(C)c(C(=O)OCC)s3)nc21 (stereo not drawn) | 62.5% (active)
COc1ccccc1CNC(=O)CN1CCC(n2cnc3cc(F)ccc32)CC1 | 0.36%
O=C(CCc1ccccc1)NCCc1cccs1 | -9.15%
COC(=O)c1ccc(-n2cnc3ccccc32)nc1 | 25%

Compound | inhibition
C=CCn1c(SCn2nnc3ccccc3c2=O)nnc1-c1ccc(Cl)cc1 | 1.86%
O=C(NCCc1ccccc1)C1CCC(Cn2c(=O)c3ccccc3n(Cc3cccnc3)c2=O)CC1 (stereo not drawn) | 73.5% (active)
COc1ccc(OC)c(C2C3=C(N=c4s/c(=C\c5cccc(O)c5)c(=O)n42)c2ccccc2CC3)c1 (stereo not drawn) | 75.7% (active)
CC1=C(C(=O)N(C)C)C(c2ccccc2OC(F)F)NC(=O)N1 (stereo not drawn) | -4.21%
COc1cccc(OC)c1C(=O)NC(=S)Nc1ccc(N2CCOCC2)c(Cl)c1 | 21.4%
NC(=O)C[n+]1cccc(C(N)=O)c1 | -3%
Nc1nc(-c2sc3nc4c(cc3c2N)CCCC4)nc(N2CCOCC2)n1 | 47%
CCOC(=O)C1(S(=O)(=O)c2ccccc2)CCN(Cc2ccccc2)CC1 | 1.91%
CCCC(O)(CCC)C(=O)NN(C(=O)CCl)c1cccc(C)c1 | 82.9% (active)
COc1ccc(CC(NC(C)=O)C(=O)NC2CCN(C(=O)c3ccc(OC)c(OC)c3)CC2)cc1OC (stereo not drawn) | -4.66%
O=C(CSc1nnc2ccc(-c3ccncc3)nn12)N1CCCCC1 | 20.4%
O=C(O)CSCC(=O)Nc1ccc(C(F)(F)F)cc1 | -3.47%
Cc1cc(C(=O)COC(=O)C2CC2)c(C)n1-c1ccc(F)cc1 | -2.35%
CC(=O)Nc1cccc(-c2nc3ccccc3s2)c1C | 17.8%
COc1ccc(C2C(C#N)=C(N)Oc3n[nH]c(C)c32)cc1CN1CCN(c2ccc(F)cc2)CC1 (stereo not drawn) | 60.8% (active)
O=C(Cn1cnc([N+](=O)[O-])n1)NCCc1ccccc1 | 21.8%
CC[C@H]1CN2CCc3cc(OC)c(OC)cc3[C@@H]2C[C@@H]1C[C@H]1NCCc2cc(OC)c(OC)cc21 | 100% (active)
CCC1CO/C(=C(\C(=C(Cl)Cl)N2CCOCC2)[N+](=O)[O-])N1 (stereo not drawn) | -6.26%
CCOC(=O)c1ccc(NC(=O)CSc2nnc(COc3ccccc3OC)n2C)cc1 | 89% (active)
Cc1cccn2c(CN(C)C3CCCc4ccccc43)c(C(=O)N3CCOCC3)nc12 (stereo not drawn) | 7.87%
CC1CCN(C(=S)c2cccc([N+](=O)[O-])c2)CC1 | -0.83%

Compound | inhibition
COc1ccc(N2C(=O)CC(Nc3ccc(F)cc3)C2=O)c([N+](=O)[O-])c1 (stereo not drawn) | -0.61%
O=C1CCC/C(=N\NC(=O)NC2CCCCC2)C1 | -1.59%
COc1cc(NS(=O)(=O)c2ccc(NC(=O)CN3C(=O)c4ccccc4C3=O)cc2)ncn1 | 4.83%
CNS(=O)(=O)c1cnccc1N1CCN(c2cccc(C)c2)CC1 | 8.07%
Cc1cccc(-n2cnc(C(=O)Nc3cccnc3)c2)n1 | 10.3%
CN1C=CC=C/C1=C1\SC(=S)N(Cc2ccccc2)C1=O | -0.34%
O=C(NC1CCCCC1)C1CCCN(S(=O)(=O)c2cccs2)C1 (stereo not drawn) | -2.02%
CCOc1cc(/C=C2/C(=N)N3OC(C)=CC3=NC2=O)ccc1OC | 2.63%
O=c1[nH]n2c(-c3ccccc3)nc(O)c2c2ccccc12 | -6.91%
CN(C)CCCN1C(=O)CSC1c1ccc([N+](=O)[O-])cc1 (stereo not drawn) | 46.8%
OCCNCCOc1ccc(Cl)c(Cl)c1 | 78.9% (active)
O=C(Nc1cccc(-c2nc3ncccc3o2)c1)c1ccco1 | 100% (active)
CCn1cc(C(=O)NCCCN2CCCCCC2)c(=O)c2cc(S(=O)(=O)N3CCc4ccccc4C3)ccc21 | 89.7% (active)
CCc1cccc(CC)c1NC(=S)NCc1ccc2[nH]c(C)cc2c1 | 94.4% (active)
O=C(COC(=O)C1CCCCC1)Nc1ccc([N+](=O)[O-])cc1 | -5.31%
Cc1c(C2=CCN(S(=O)(=O)c3ccc(Cl)cc3)CC2)c2ccccc2n1C | 54.9% (active)
O=C(O)CSc1nnc(-c2ccc3c(c2)OCO3)n1-c1ccccc1 | -2.94%
COc1ccc(C(=O)CSc2nnc(-c3ccco3)o2)cc1 | -1.52%
COc1cc(S(=O)(=O)N2CCOCC2)ccc1NC(=O)COc1ccc(N(C)S(=O)(=O)c2ccc(C)cc2)cc1 | 94% (active)
COc1ccccc1N1CCN(c2ccc([N+](=O)[O-])nc2)CC1 | -10.8%
CC(C)(C)c1ccc(/C=C2\SC(=O)N=C2N)cc1 | 33.6%
